Results published in the supplement of paper PMC7393113.
± gives the standard deviation of the averaged measurements.

Test system: iBMDM (immortalised mouse bone-marrow-derived macrophages), LPS-stimulated
Experiment: mitochondrial superoxide (MitoSOX fluorescence) fold increase over unstimulated control; higher = more LPS-induced mitochondrial ROS (less inhibition)
Settings: inhibitor concentration: 500 nM, LPS: 100 ng/ml
How it was run: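 Immortalised mouse bone-marrow-derived macrophages were seeded in triplicate in black 96-well plates and moved to phenol-red-free 1% FCS/DMEM for 20 h. They were pretreated 30 min with kinase inhibitors (500 nM), loaded with 1 μM MitoSox for 10 min, then given LPS (100 ng/ml). Fluorescence (excitation/emission 510/580 nm, ClarioStar plate reader) was read every 60 min for 4 h. Mitochondrial superoxide is fold induction over untreated control macrophages, averaged over three replicates.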

| Compound | mitochondrial superoxide (time after LPS: 1 h) | mitochondrial superoxide (time after LPS: 2 h) | mitochondrial superoxide (time after LPS: 4 h) |
| --- | --- | --- | --- |
| Cc1c(C(=O)N2CCOc3ccc(-c4ccc(N)nc4)cc3C2)ccc(S(C)(=O)=O)c1F | 1.112 ± 0.0078 | 1.25 ± 0.064 | 1.32 ± 0.059 |
| N#CC(=Cc1ccc(O)c(O)c1)C(=O)NCc1ccccc1 [AG-490 (Tyrphostin B42)] | 1.35 ± 0.052 | 1.36 ± 0.041 | 1.44 ± 0.097 |
| COc1cc2ncnc(Nc3cccc(Cl)c3)c2cc1OC [AG-1478 (Tyrphostin AG-1478)] | 1.11 ± 0.082 | 1.54 ± 0.039 | 1.65 ± 0.057 |
| C=CC(=O)N1CCC[C@@H](n2nc(-c3ccc(Oc4ccccc4)cc3)c3c(N)ncnc32)C1 | 1.26 ± 0.099 | 1.32 ± 0.041 | 1.46 ± 0.043 |
| COc1cc2ncnc(Oc3cccc(NC(=O)Nc4cc(C(C)(C)C(F)(F)F)on4)c3)c2cc1OC | 1.36 ± 0.027 | 1.562 ± 0.0063 | 1.59 ± 0.025 |
| COc1cc2ncc(-c3ccccc3)nc2cc1OC [Tyrphostin AG 1296] | 1.469 ± 0.014 | 1.47 ± 0.017 | 1.58 ± 0.021 |
| Cn1cc(C2=C(c3ccc(Cl)cc3Cl)C(=O)NC2=O)c2ccccc21 | 1.46 ± 0.18 | 1.56 ± 0.22 | 1.68 ± 0.29 |
| Cc1c(CN2CCN(C(=O)[C@H](C)O)CC2)sc2c(N3CCOCC3)nc(-c3cnc(N)nc3)nc12 | 1.266 ± 0.011 | 1.44 ± 0.057 | 1.5 ± 0.061 |
| CC(C)(C)c1cc(NC(=O)Nc2ccc(-c3cn4c(n3)sc3cc(OCCN5CCOCC5)ccc34)cc2)no1 [Quizartinib (AC220)] | 1.15 ± 0.027 | 1.19 ± 0.047 | 1.31 ± 0.042 |
| Cc1nc(N)sc1-c1ccnc(Nc2ccc(N3CCOCC3)cc2)n1 | 1.49 ± 0.063 | 1.55 ± 0.023 | 1.7 ± 0.02 |
| Oc1ccc(-c2nc(-c3ccc(F)cc3)c(-c3ccncc3)[nH]2)cc1 | 1.32 ± 0.13 | 1.41 ± 0.13 | 1.57 ± 0.12 |
